Test [1] relates to Human papillomavirus type 1a protein E7 (residues 44-93). Kind of test: small molecules binding HPV E7 44-93 – biochemical, small-molecule microarray, residues 44-93, 635 nm fluorescence, primary screen (AID 1108).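 Also: E7 fragment applied at 1 µg/mL in TBST for 1 h at 4 C; score combines spot fluorescence with its signal to noise ratio.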 The following applies: fluorescence 635 nm, higher = more signal.
The nature of test [2]: hepatitis C replication reporter changes, two-sided – Huh7 cells, luciferase reporter, HCV replication inhibitor project, primary screen (AID 1109).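 Also: huh7 hepatoma cells harbouring a luciferase neomycin HCV replicon reporter; luciferase luminescence as measure of HCV replicon replication; test concentration not given here.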 The following applies: Huh7 HCV replicon luciferase reporter, 48 h; higher = more signal. Background: A reporter such as luciferase makes a cellular process visible.
Test [3] has as its target Left-right determination factor 2 (Homo sapiens) (UniProt O00292). The test is described as follows: small molecules binding LEFTY2 protein – biochemical, small-molecule microarray, 635 nm fluorescence scan, primary screen (AID 1110). The following applies: higher = more signal.
Test [4] deals with Calmodulin-1 (Homo sapiens) (UniProt P0DP23). Kind of test: small molecules binding calmodulin-1 with EGTA – biochemical, small-molecule microarray, Cy5-labelled CALM1, profiling panel (AID 1111).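 Also: labelled calmodulin applied in Tris saline Tween buffer holding calcium plus EGTA and DTT.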 The settings on record: Cy5-CALM1 binding fluorescence, higher = more signal.
Test [5] has the same target. Kind of test: small molecules binding Ca-loaded calmodulin-1 – biochemical, small-molecule microarray, Cy5-labelled CALM1, plus calcium, artefact control for SMM control-protein annotation, profiling panel (AID 1112).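 Also: score merges spot fluorescence with signal to noise from triplicate slides.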 The settings on record: Cy5-CALM1 binding fluorescence, higher = more signal.
A short description of test [6]: probe aWnt5a binding to arrayed compounds – biochemical, biotinylated probe, 635/667 nm fluorescence, primary screen (AID 1113).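 Also: score merges 667 nm fluorescence intensity with signal-to-noise per printed feature.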 The settings on record: small-molecule microarray, higher = more signal.
Test [7] is described as follows: probe aShh binding to arrayed compounds – biochemical, biotinylated probe, 635/667 nm fluorescence, primary screen (AID 1114).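 Also: probe is biotin-labelled aShh protein from a stem cell growth factor screen; measures binding of labelled protein to compounds printed on the slide; score merges feature fluorescence at 667 nm with signal-to-noise.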 The settings on record: small-molecule microarray, higher = more signal.
Test [8] in a line: probe aNog binding to arrayed compounds – biochemical, biotinylated probe, 635/667 nm fluorescence, primary screen (AID 1115).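 Also: probe is biotinylated aNog protein used at 0.15 µg/mL for 1 h at 4 C; z-score combines 667 nm fluorescence of each spot with its signal to noise.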 The following applies: small-molecule microarray, higher = more signal.
The target of test [9] is Torsin-1A-interacting protein 1 (Homo sapiens) (UniProt Q5JTV8). Kind of test: compound microarray binding of lysate hLAP1 – cell lysate, small-molecule microarray, COS7 lysate, 635/667 nm fluorescence, primary screen (AID 1116). The following applies: 635 nm fluorescence, higher = more signal.
Chain of Torsin-1A-interacting protein 1 (Homo sapiens) (Q5JTV8 whole entry, looked up): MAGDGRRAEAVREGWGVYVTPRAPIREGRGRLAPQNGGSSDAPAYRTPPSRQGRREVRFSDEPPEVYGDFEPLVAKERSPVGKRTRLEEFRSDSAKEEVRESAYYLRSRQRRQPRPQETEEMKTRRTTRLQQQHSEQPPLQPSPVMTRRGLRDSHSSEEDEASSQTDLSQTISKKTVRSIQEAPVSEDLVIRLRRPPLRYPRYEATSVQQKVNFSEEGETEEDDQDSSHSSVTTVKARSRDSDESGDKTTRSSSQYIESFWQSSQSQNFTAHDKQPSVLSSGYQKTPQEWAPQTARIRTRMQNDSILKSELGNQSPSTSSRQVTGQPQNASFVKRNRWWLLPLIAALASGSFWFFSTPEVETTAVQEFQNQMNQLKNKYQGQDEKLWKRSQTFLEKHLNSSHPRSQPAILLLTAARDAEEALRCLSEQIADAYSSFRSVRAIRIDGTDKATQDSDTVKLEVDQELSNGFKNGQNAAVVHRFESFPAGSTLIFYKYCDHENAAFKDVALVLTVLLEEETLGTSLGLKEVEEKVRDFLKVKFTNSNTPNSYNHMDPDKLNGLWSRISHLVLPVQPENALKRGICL
Test [10] concerns the target Alpha-bungarotoxin (Bungarus multicinctus) (UniProt P60615). The test is described as follows: compounds binding labelled alpha-BTX control protein – biochemical, small-molecule microarray, Alexa647 label, 635/667 nm fluorescence, artefact control for SMM control protein annotation, profiling panel (AID 1117). The following applies: alpha-BTX-A647 binding fluorescence, higher = more signal.

In the next test the target is Albumin (Bos taurus) (UniProt P02769). The test is described as follows: compounds binding labelled BSA control protein – biochemical, small-molecule microarray, Alexa647 label, 635/667 nm fluorescence, artefact control for SMM control protein annotation, profiling panel (AID 1118).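 Also: score merges 667 nm emission intensity and signal-to-noise per printed compound spot.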 The following applies: BSA-A647 binding, fluorescence 635 nm, higher = more signal.
Chain of Albumin (Bos taurus) (P02769 whole entry, looked up): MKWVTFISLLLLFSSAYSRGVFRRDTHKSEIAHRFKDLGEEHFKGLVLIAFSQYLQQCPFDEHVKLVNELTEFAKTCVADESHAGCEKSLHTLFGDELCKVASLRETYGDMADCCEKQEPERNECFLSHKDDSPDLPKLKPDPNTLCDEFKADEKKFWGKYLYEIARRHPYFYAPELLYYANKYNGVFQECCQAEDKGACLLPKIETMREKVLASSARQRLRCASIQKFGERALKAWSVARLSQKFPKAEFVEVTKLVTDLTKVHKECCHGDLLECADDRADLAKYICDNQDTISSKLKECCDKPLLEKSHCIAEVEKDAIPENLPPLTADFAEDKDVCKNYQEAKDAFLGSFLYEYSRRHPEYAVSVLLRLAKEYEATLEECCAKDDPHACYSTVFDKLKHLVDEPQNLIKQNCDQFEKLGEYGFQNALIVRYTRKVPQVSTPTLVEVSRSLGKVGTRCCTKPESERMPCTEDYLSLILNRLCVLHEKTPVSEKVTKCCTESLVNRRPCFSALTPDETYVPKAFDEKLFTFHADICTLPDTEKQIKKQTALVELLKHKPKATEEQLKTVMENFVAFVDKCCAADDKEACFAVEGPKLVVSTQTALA
Test [11] is described as follows: probe aXIP binding to arrayed compounds – biochemical, NeuroSMM set, 635/667 nm fluorescence, primary screen (AID 1119).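 Also: probe is the protein aXip251-270 applied at 1 µg/mL to compound-printed slides; binding of probe to printed compounds measured as 667 nm fluorescence plus signal to noise.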 The settings on record: small-molecule microarray, higher = more signal, called active from +8 up or from −8 down.
Test [12] in a line: probe aNOTCH3 binding on compound microarray – biochemical, small-molecule microarray, 635/667 nm fluorescence, primary screen (AID 1120).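 Also: probe is a biotin-tagged antibody raised against NOTCH3 rather than NOTCH3 protein; score merges spot fluorescence near 667 nm with spot signal to noise.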 The settings on record: higher = more signal.
Test [13] in a line: probe aNOTCH2 binding on compound microarray – biochemical, small-molecule microarray, 635/667 nm fluorescence, primary screen (AID 1121).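 Also: score merges feature fluorescence read at 667 nm with its signal to noise.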 The settings on record: higher = more signal.
The target of test [14] is Carbonic anhydrase 2 (Homo sapiens) (UniProt P00918). Kind of test: compounds binding carbonic anhydrase 2 – biochemical, small-molecule microarray, Alexa647-labelled CAII, profiling panel (AID 1122). The following applies: CAII-A647 binding fluorescence, higher = more signal.
Test [15] can be described thus: COS7 lysate on small-molecule microarray, probe aHis, 635 nm (AID 1123).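 Also: z-score combines 667nm fluorescence intensity with signal-to-noise per printed compound spot.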 The following applies: COS7 cell lysate, fluorescence, higher = more signal.
Test [16] in a line: probe aLAP1 signal on lysate-treated microarray – cell lysate, small-molecule microarray, COS7 lysate, primary screen (AID 1124).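 Also: lysate comes from COS7 cells expressing LAP1 and is applied at 0.3 µg/mL; score merges spot fluorescence near 667 nm with signal-to-noise over triplicate slides.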 The settings on record: probe aLAP1, fluorescence, higher = more signal.
Another test has as its system Sam68 (KHDRBS1). Kind of test: compounds binding KHDRBS1 protein – biochemical, small-molecule microarray, 635 nm fluorescence, primary screen (AID 1125).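 Also: score merges 667 nm channel intensity with signal to noise over triplicate slides.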 The following applies: higher = more signal.
For test [17], the system named is Chordin-like protein 2 (CHRDL2). Kind of test: compounds binding chordin-like 2 – biochemical, small-molecule microarray, 635 nm fluorescence, primary screen (AID 1126).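 Also: printed compound slides probed with Chrdl2 protein at 4 µg/mL for 1 h at 4 C; score merges 667 nm emission intensity with signal to noise over three replicate slides.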 The following applies: fluorescence 635 nm, higher = more signal.
Test [18] concerns the target Concanavalin-A (Canavalia ensiformis) (UniProt P02866). Kind of test: compounds binding concanavalin A lectin – biochemical, small-molecule microarray, Alexa647 label, 635 nm, artefact control for SMM control protein annotation, primary screen (AID 1127).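 Also: z combines 667 nm emission intensity with signal-to-noise across three replicate slides.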 The settings on record: ConA-A647 binding fluorescence, higher = more signal.

The source made the active and inactive calls.

Chain of Concanavalin-A (Canavalia ensiformis) (P02866 whole entry, looked up): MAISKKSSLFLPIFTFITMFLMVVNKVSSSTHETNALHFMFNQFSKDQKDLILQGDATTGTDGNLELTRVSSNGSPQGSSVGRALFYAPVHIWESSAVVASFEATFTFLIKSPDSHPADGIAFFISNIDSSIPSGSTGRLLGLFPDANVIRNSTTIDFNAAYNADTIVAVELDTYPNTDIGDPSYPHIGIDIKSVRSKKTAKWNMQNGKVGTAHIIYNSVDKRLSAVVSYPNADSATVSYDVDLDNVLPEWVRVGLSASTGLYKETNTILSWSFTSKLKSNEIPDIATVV
Chain of Left-right determination factor 2 (Homo sapiens) (O00292 whole entry, looked up): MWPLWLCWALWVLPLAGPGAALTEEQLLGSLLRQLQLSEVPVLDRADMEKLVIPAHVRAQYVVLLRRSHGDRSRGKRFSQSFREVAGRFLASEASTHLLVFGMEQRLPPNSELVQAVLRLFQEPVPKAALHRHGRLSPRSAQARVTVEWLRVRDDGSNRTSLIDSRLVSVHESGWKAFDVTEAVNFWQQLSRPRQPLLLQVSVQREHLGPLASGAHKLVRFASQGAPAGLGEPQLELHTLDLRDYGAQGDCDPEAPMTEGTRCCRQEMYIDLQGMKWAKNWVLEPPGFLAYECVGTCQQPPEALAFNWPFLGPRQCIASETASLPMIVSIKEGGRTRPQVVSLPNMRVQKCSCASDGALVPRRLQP
Chain of Alpha-bungarotoxin (Bungarus multicinctus) (P60615 whole entry, looked up): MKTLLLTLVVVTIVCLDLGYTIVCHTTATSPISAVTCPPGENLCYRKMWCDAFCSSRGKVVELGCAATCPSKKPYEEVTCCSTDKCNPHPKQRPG

With `COC(=O)C[C@@H]1C[C@H](C)[C@]2(O1)C(=O)N(Cc1ccccc1)c1ccc(NC(C)=O)cc12`, the composite z-score is -0.654 in [1]; 0.266 in [3]; -0.595 in test [4]; -0.324 in [5]; -0.311 in test [6]; -0.543 in [7]. Moreover, the composite z-score in test [8] is 0.0034; in test [9] it was 0.458; in test [10] it was -0.194; with Albumin (Bos taurus), -0.211; in test [12], -0.116; in [13] it was -0.185. For the same molecule, the composite z-score in test [14] is -0.153; in test [15], 0.117; in [16] it was -0.0791; in the test with Sam68 (KHDRBS1), -0.506; in test [17], 0.343; in test [18] it was 0.0104. In addition, the z-score in [2] was -0.249. Further, the composite Z-score in test [11] was -0.209 (inactive).
For the molecule `CC(C)NC(=O)[C@@H]1c2ccccc2C(=O)N(Cc2ccccc2)[C@H]1c1ccc(CO)cc1`, the composite z-score was -1.8 in test [1]; -1.06 in test [3]; -0.472 in test [4]; 0.477 in [5]; 0.115 in [6]; -0.214 in test [7]. Also, the composite z-score in test [8] was -0.647; in test [9], 1.57; in test [10], 0.181; with Albumin (Bos taurus), -0.113; in [12] it was 0.0237; in [13], -0.0638. For the same molecule, the composite z-score in test [14] was 0.706; in test [15], 2.01; in test [16], 0.821; in the test on Sam68 (KHDRBS1), -0.598; in test [17], -1.38; in test [18], -0.717. For the same molecule, in [2], the z-score is -0.777. In addition, the composite Z-score in test [11] was 0.601 (inactive).
With `CCCCCCCCCCC(O)C1C=CC2C(=O)N(Cc3ccccc3)C(=O)C2N1n1cnnc1` (stereo not given), the composite z-score was 1.37 in test [1]; -0.62 in test [3]; 1.55 in test [4]; 0.727 in test [5]; 0.147 in [6]; 0.251 in test [7]. Moreover, the composite z-score in [8] was found to be 0.62; in [9] it was 0.36; in test [10] it was 1.02; with Albumin (Bos taurus), 0.834; in test [12] it was 0.435; in test [13], 0.0605. The composite z-score in [14] is 0.485; in test [15] it was 1.1; in test [16], 0.687; in the test on Sam68 (KHDRBS1), 1.11; in test [17], -0.686; in test [18] it was 1.04. Besides, in test [2], the z-score is -1.2. In addition, the composite Z-score in test [11] is 0.797 (inactive).
For the molecule `O=C(CS)NCCCCCCNC(=O)[C@H]1C[C@H]2C(=O)NCC(=O)N2[C@H]1c1ccc(O)cc1`, the composite z-score is -0.175 in test [1]; -0.571 in [3]; -0.156 in [4]; 0.802 in test [5]; -0.171 in [6]; -0.286 in test [7]. Also, the composite z-score in test [8] is -0.379; in test [9] it was -0.633; in [10], 0.136; with Albumin (Bos taurus) it was -0.523; in test [12], -0.25; in test [13], -0.14. Further, the composite z-score is 0.696 in test [14]; 0.677 in [15]; 0.621 in test [16]; -0.272 in the test on Sam68 (KHDRBS1); 0.129 in [17]; 0.336 in test [18]. Also, the z-score in test [2] was -0.344. Further, the composite Z-score in [11] was 0.131 (inactive).
Regarding `Cc1ccc([C@H]2C(C(=O)O)=C[C@@H](C)N2S(=O)(=O)c2ccc(C)cc2)cc1`, the composite z-score was 0.801 in test [1]; -0.942 in test [3]; 1 in test [4]; 0.0248 in [5]; -0.0478 in test [6]; 0.0062 in test [7]. Moreover, the composite z-score in test [8] was -0.0827; in test [9] it was 0.917; in [10], 1.57; in the test with Albumin (Bos taurus), 0.892; in test [12] it was -0.0918; in test [13], 0.069. Also, the composite z-score in test [14] was 0.866; in test [15], 2.6; in test [16], 0.166; in the test with Sam68 (KHDRBS1) it was 0.821; in test [17], -1.55; in test [18] it was -0.72. Also, the z-score in test [2] is 0.537. The composite Z-score in test [11] was 0.24 (inactive).

(Values after PubChem BioAssay.)
